Compounds with a hit are over-represented: about 2.3% of the library has one in this group of screens.
Tau FP inhib – qHTS for Inhibitors of Tau Fibril Formation, Fluorescence Polarization; K18 P301L tau heparin fibrillization, Alexa594 FP, 6 h; Potency, µM (series often up to 57.7 µM), inactives show top-dose activity, negative = inhibition, most hits filed as inhibitors; actives 0.39% (n = 280,000); AID 1468, 2008; note: potency is the fitted concentration of half-maximal effect; nearly all actives have a fitted effect of over 55% in size
Target sequence (P10636 561-689 P618L limits assumed): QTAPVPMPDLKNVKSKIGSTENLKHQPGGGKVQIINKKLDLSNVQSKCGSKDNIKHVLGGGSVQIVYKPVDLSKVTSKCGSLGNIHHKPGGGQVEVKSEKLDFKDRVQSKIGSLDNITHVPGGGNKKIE
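Human K18 P301L fragment (15 uM unlabeled plus 0.24 uM Alexa 594-labeled) in 100 mM sodium acetate pH 7 with compound, aggregation induced by 20 uM heparin for 6 hr at 37 C. ThT (30 uM) added for 1 hr, then Alexa 594 FP read.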
Tau fluor cs – Counterscreen qHTS for Inhibitors of Tau Fibril Formation, Fluorescence Polarization; tau K18 P301L Alexa594 fluorescence, heparin fibrillization; Potency, µM (highest dose often 57.7 µM), inactives show at the highest dose activity change, negative = decrease; actives 0.93% (n = 280,000); AID 1463, 2008; note: potency is the fitted concentration of half-maximal effect; nearly all actives have a fitted effect of over 55% in size
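Human tau K18 P301L (15 uM unlabeled, 0.24 uM Alexa 594-labeled) in 100 mM sodium acetate pH 7 with 20 uM heparin, 6 hr at 37 C. ThT 30 uM added, 1 hr ambient; Alexa 594 FP and total fluorescence read at 555/632 nm.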
Tau fibril ThT – qHTS for Inhibitors of Tau Fibril Formation, Thioflavin T Binding; recombinant tau K18 P301L (four-repeat tau fragment), heparin-induced fibrillization, ThT fluorescence; Potency, µM (series often up to 57.4 µM), inactives show at the highest dose activity, negative = inhibition, hits mostly inhibitors; actives 2.1% (n = 270,000); note: potency is the fitted concentration of half-maximal effect; nearly all actives have a fitted effect of over 55% in size
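Recombinant human tau K18 fragment […] carrying P301L, 15 uM unlabeled plus 0.24 uM Alexa 594-labeled, was fibrillized with 20 uM heparin in 100 mM sodium acetate pH 7 for 6 hr at 37 C; 30 uM ThT fluorescence read after 1 hr.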
FBPA coupling cs – qHTS Assay for Inhibitors of Fructose-1,6-bisphosphate Aldolase from Giardia Lamblia: Coupling assay counterscreen | coupling enzyme system counterscreen, AmpLite Red fluorescence | activity change, negative = inhibition, % at 58.2 µM, hits read low | actives 0.67% (n = 290,000) | AID 2472, 2010; in the data active = activity change below about -30%
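Fluorescence at 525 nm excitation and 598 nm emission measured inhibition of the coupled detection system without aldolase. Compounds (at 57.5 uM final) were preincubated 10 min at room temperature with coupling enzyme reagent before a 20 min substrate/AmpLite Red step.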
USP1 inh – Inhibitors of USP1/UAF1: Primary Screen | Ubiquitin carboxyl-terminal hydrolase 1 (Homo sapiens), O94782 | recombinant USP1/UAF1, Ub-Rhodamine cleavage fluorescence | Potency, µM (highest dose often 57.1 µM), inactives show at the top dose activity change, negative = inhibition, most hits filed as inhibitors | actives 0.23% (n = 390,000) | AID 743255, 2014; note: potency is the fitted concentration of half-maximal effect; nearly all actives have a fitted effect of over 60% in size
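High-throughput fluorogenic screen: 1nM USP1/UAF1 complex, Ub-Rho substrate 150nM final, 50mM HEPES pH 7.8 with 0.5mM EDTA, 0.1 mg/ml BSA, 1mM TCEP and 0.01% Tween-20.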
The depositor's hits bear a star; [ ] = another dose, or the depositor's remark. Unless noted, calls come from the whole dose curve; as a rule, active = well fitted curve in the direction sought with a large enough effect; inconclusive = small, poorly fitted or top-dose-only effect, or another doubt; inactive = no such curve, though single readings can be large; an effect the other way counts as inactive or inconclusive. % is set by controls: 0 for no effect and ±100 for the full control effect.

`COc1ccc2c(c1)c1c(c(=O)n(-c3cccc(C)c3)c(=O)n1CC(=O)Nc1c(C)cc(C)cc1C)n2C` gave Tau FP inhib -6.5%, Tau fluor cs -21.1%, Tau fibril ThT -13.8% and USP1 inh -19.8%.
Screening Oc1ccccc1N=Nc1nc(-c2ccccc2)c(-c2ccccc2)[nH]1 returned Tau FP inhib -5.5%, Tau fluor cs 11.2µM*[quencher], Tau fibril ThT 4.47µM*, FBPA coupling cs -1.4 and USP1 inh -15.9%.
Cc1[nH]c2ccccc2c1C(c1ccncc1)N1CCCCC1 (stereo not drawn) was read as Tau FP inhib 5.0%, Tau fluor cs -29.7%, Tau fibril ThT inconclusive, FBPA coupling cs 2.6 and USP1 inh -7.2%.
O=c1c(N2CCN(c3cccc(C(F)(F)F)c3)CC2)csc2ccc(Cl)cc12 was read as Tau FP inhib 4.0%, Tau fluor cs -19.2%, Tau fibril ThT 15.8µM* and USP1 inh inconclusive.
For Cc1ccc2onc(CNC(=O)Nc3cc(F)ccc3F)c2c1 the results were Tau FP inhib inconclusive, Tau fluor cs -24.4%, Tau fibril ThT -3.5% and USP1 inh -21.5%.
Clc1ccc(CSc2nc(NCCc3ccccc3)c3ccccc3n2)cc1 was read as Tau FP inhib -3.0%, Tau fluor cs -11.3%, Tau fibril ThT -9.8% and USP1 inh -28.9%.
`Cc1cc(C(=O)N/N=C/c2ccc(O)c(O)c2O)c(C)n1-c1ccccc1` gave Tau FP inhib 7.8%, Tau fluor cs -3.1%, Tau fibril ThT 3.4%, FBPA coupling cs -32.6* and USP1 inh -22.7%.
Screening CN(C)CCCNc1cc(N2CCN(C3CCCCC3)CC2)c2noc3c2c1C(=O)c1ccccc1-3 returned Tau FP inhib inconclusive, Tau fluor cs inconclusive, Tau fibril ThT 3.55µM* and USP1 inh inconclusive.
For S=C(Nc1ccc(N2CCOCC2)cc1)Nc1ccc2nc(-c3ccco3)c(-c3ccco3)nc2c1 the results were Tau FP inhib inconclusive, Tau fluor cs 7.94µM*[quencher], Tau fibril ThT 2.24µM*, FBPA coupling cs -24.5 and USP1 inh 25.1µM*.
Screening COc1ccccc1CNC(=O)C1CCN(S(=O)(=O)c2c(C)noc2/C=C/c2cccs2)CC1 returned Tau FP inhib -7.0%, Tau fluor cs -24.1%, Tau fibril ThT 1.1% and USP1 inh -16.1%.
CNS(=O)(=O)c1cn(CC(=O)N2CCN(c3ccccc3F)CC2)cc1S(=O)(=O)NC was read as Tau FP inhib 0.2%, Tau fluor cs 8.8%, Tau fibril ThT 15.8% and USP1 inh -13.7%.
`CC1(C)Cc2c(c(-c3ccco3)[nH]c(=O)c2C#N)CS1` gave Tau FP inhib inconclusive, Tau fluor cs -14.1%, Tau fibril ThT inconclusive, FBPA coupling cs -42.6* and USP1 inh -20.6%.
CCC(C)NC(=O)Cn1c(=O)n(-c2ccc(OC)c(OC)c2)c(=O)c2ccccc21 (stereo not drawn) was read as Tau FP inhib 1.2%, Tau fluor cs 2.4%, Tau fibril ThT 5.1% and USP1 inh -13.3%.
COCCCNC(=O)C1CCN(C(=O)c2cnn(-c3ccccc3)c2-n2cccc2)CC1 was read as Tau FP inhib -3.3%, Tau fluor cs 1.2%, Tau fibril ThT 2.1% and USP1 inh -15.2%.
`O=C(Nc1ccc2nc(-c3ccco3)c(-c3ccco3)nc2c1)N1CCN(c2ccccn2)CC1` gave Tau FP inhib 1.5%, Tau fluor cs 6.2%, Tau fibril ThT 12.1%, FBPA coupling cs -40.9* and USP1 inh -14.8%.
`O=C(Nc1cccc(-c2csc(Nc3cccc(C(F)(F)F)c3)n2)c1)c1cc([N+](=O)[O-])cc(C(F)(F)F)c1` gave Tau FP inhib 6.5%, Tau fluor cs 2.51µM*[quencher], Tau fibril ThT inconclusive, FBPA coupling cs -0.2 and USP1 inh -8.7%.
For S=c1[nH]nc(-c2cc(-c3ccccc3)n[nH]2)n1/N=C/C(Br)=C/c1ccccc1 the results were Tau FP inhib inconclusive, Tau fluor cs inconclusive, Tau fibril ThT 17.8µM*, FBPA coupling cs 1.4 and USP1 inh 0.1%.
`COc1cccc(C2C=C(Nc3ccccc3)C(=O)N2c2ccccc2)c1` (stereo not drawn) gave Tau FP inhib 5.4%, Tau fluor cs 1.5%, Tau fibril ThT 2.6%, FBPA coupling cs -10.1 and USP1 inh 0.5%.
Screening CC1=Nc2cccc3cccc(c23)N1 returned Tau FP inhib inconclusive, Tau fluor cs inconclusive, Tau fibril ThT 22.4µM*, FBPA coupling cs 0.1 and USP1 inh -20.3%.
COc1cccc(NC(=O)c2sc3nc(C)c(C(=O)Nc4ccc(C)cc4C)c(-c4sccc4C)c3c2N)c1 was read as Tau FP inhib -10.2%, Tau fluor cs -20.3%, Tau fibril ThT -16.1% and USP1 inh inconclusive.
Screening CC(=O)OC1CC(OC(C)=O)[C@]2(C)C(CC(=O)[C@]3(C)C2CC[C@@]2(C)C(c4ccoc4)OC(=O)C4O[C@@]423)C1(C)C (stereo partly drawn) returned Tau FP inhib 31.6µM*, Tau fluor cs -21.3%, Tau fibril ThT 25.1µM* and FBPA coupling cs 1.6.
`Cc1ccc(CN2C(=O)N(c3ccc(F)cc3)C(=O)C2CC(=O)Nc2ccc(Cl)cc2)cc1` (stereo not drawn) gave Tau FP inhib inconclusive, Tau fluor cs inconclusive, Tau fibril ThT 6.9% and USP1 inh -23.9%.
`Cc1cc(C)c2c(=O)n(CC(=O)Nc3cccc(Cl)c3C)sc2n1` gave Tau FP inhib 20µM*, Tau fluor cs inconclusive, FBPA coupling cs 2.5 and USP1 inh -8.6%.
`CCOc1ccc(CNC(=O)c2cnc3sc(N4CCC(C)CC4)nn3c2=O)cc1OC` gave Tau FP inhib 5.6%, Tau fluor cs -4.8%, Tau fibril ThT -4.7% and USP1 inh -15.5%.
For CCCCNC(=O)C(CC)Sc1nnc(-c2cccc(F)c2)c(-c2cccc(F)c2)n1 (stereo not drawn) the results were Tau FP inhib -3.1%, Tau fluor cs -14.9%, Tau fibril ThT -7.6% and USP1 inh -5.9%.
Screening CC1=CC(C)(C)Nc2ccc(OC(=O)CN3C(=O)c4ccccc4C3=O)cc21 returned Tau FP inhib -1.0%, Tau fluor cs 15.8µM*[quencher], Tau fibril ThT inconclusive, FBPA coupling cs -2.4 and USP1 inh inconclusive.
`CCC(=O)[C@]12O[C@@]3(C4C(=O)OCCC41)N(CC)C(C)=C(C(=O)OC)C(c1ccccc1)N3C2=O` (stereo partly drawn) gave Tau FP inhib -13.9%[11.6 µM], Tau fluor cs -11.2%[11.6 µM], Tau fibril ThT -17.1%[11.5 µM] and FBPA coupling cs -0.4.
O=C(O)c1ccc(Nc2nc(-c3cc4ccccc4oc3=O)cs2)cc1O was read as Tau FP inhib 0.6%, Tau fluor cs inconclusive, Tau fibril ThT 7.94µM*, FBPA coupling cs 4.0 and USP1 inh -26.4%.
`Cn1c(CN2CCCCC2)c(C#N)c2ccccc21` gave Tau FP inhib -4.7%, Tau fluor cs -3.7%, Tau fibril ThT -2.0%, FBPA coupling cs -0.5 and USP1 inh -0.2%.
Screening O=C1/C(=C/c2ccc(N3CCOCC3)o2)SC(=Nc2ccccc2)N1CCc1c[nH]c2ccccc12 returned Tau FP inhib inconclusive, Tau fluor cs inconclusive, Tau fibril ThT 14.1µM*, FBPA coupling cs -6.8 and USP1 inh 49.9%.
O=C(c1ccc(O)cc1)c1ccc(O)cc1O was read as Tau FP inhib 3.7%, Tau fluor cs -13.2%, Tau fibril ThT -12.0%, FBPA coupling cs 2.5 and USP1 inh -17.0%.
For COc1ccccc1NC(=O)Nc1nn(C)c2cccc(N(C)C)c12 the results were Tau FP inhib 12.0%, Tau fluor cs inconclusive, FBPA coupling cs -33.7* and USP1 inh -4.6%.
